Source: PubChem BioAssay
Mtb BioA inh = blocks M. tuberculosis BioA enzyme activity. purified M. tuberculosis BioA enzyme, plate reader. inhibition, % at 9.99 µM. 0.096% of 360,000 active. AID 602481; in the data active = inhibition above about 40%
FBA Mtb inh = inhibits M. tuberculosis FBA enzyme | P9WQA3 | purified M. tuberculosis FBA, fluorescence read-out | inhibition, % at 1 µM | 2.3% of 360,000 active | AID 588726; in the data active = inhibition above about 27%;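 note: 0% = vehicle and 100% = reference inhibitor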
Target sequence (P9WQA3 whole entry, looked up): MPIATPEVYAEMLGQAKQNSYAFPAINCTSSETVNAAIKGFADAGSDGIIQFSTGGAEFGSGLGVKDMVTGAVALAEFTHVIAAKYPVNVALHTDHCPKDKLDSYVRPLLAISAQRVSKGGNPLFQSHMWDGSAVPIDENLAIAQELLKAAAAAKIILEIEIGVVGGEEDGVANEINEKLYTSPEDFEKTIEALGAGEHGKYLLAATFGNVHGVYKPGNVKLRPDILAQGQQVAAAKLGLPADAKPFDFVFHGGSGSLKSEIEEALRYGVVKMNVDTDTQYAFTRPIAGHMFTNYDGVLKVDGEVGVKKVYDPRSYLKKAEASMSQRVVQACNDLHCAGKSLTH
FadD28 FP inh = M. tuberculosis FadD28 bisubstrate binding inhibition | 0.22% of 360,000 active | FadD28 bisubstrate probe binding, fluorescence polarization | inhibition, % at 12.5 µM; in the data active = inhibition above about 8.5%, passing the limit was not always enough
GDH-TPI counter = inhibits GDH-TPI coupling enzymes, artifact for Mtb FBA screen | AID 588335 | 1.2% of 360,000 active | inhibition, % at 4.8 µM | GDH-TPI coupled enzyme counterscreen, NADH absorbance; in the data active = inhibition above about 30%;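 note: 0% = DMSO wells and 100% = wells lacking the enzyme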
Mtb hypoxia rep = reduces hypoxia-regulated biosensor signal in M. tuberculosis; M. tuberculosis hypoxia-regulated fluorescent reporter, fluorescence; fluorescence inhibition, % (test concentration not listed); 0.1% of 300,000 active; AID 1159583; in the data active = fluorescence inhibition mostly above about 23%, no sharp cut-off; inactive = mostly below about 17%
* marks the source's active call; other numbers are inactive results; u = inconclusive; x = not tested or not shown; + = active, no number. Compounds with a hit are over-represented: about 2.9% of the library has one in this group of screens.

SMILES	Mtb BioA inh	FBA Mtb inh	FadD28 FP inh	GDH-TPI counter	Mtb hypoxia rep
COCc1cc(C)n(CC(=O)Nc2ccc(Cl)cc2Cl)c(=O)c1C#N	-4.1	121.6*	0.9	30.6	x
C=C1CCN(C(C)C(=O)NCc2cc(OC)c(OC)c(OC)c2)S(=O)(=O)c2ccccc21 (stereo not drawn)	x	x	x	x	-1.3
O=C(C[C@@H]1C[C@@H]2c3cc(NC(=O)CC4CC4)ccc3O[C@@H]2[C@H](CO)O1)NCC(F)(F)F	-1.7	x	x	x	x
O=C(C[C@H]1CC[C@@H]2[C@H](COC[C@H](O)CN2C(=O)Nc2ccc(Cl)c(Cl)c2)O1)NCc1ccc(Cl)c(Cl)c1	-5.1	x	x	x	x
COc1ccc(/C=C/c2nnc(NC(=O)C(C)(C)C)s2)cc1	x	9.2	-1.4	52.4*	7.6
COc1ccc(N=CC2=C(O)CCCC2=O)cc1	-0.7	-2.5	-3.3	37.0*	5.1
O=C(NCCN1C(=O)S/C(=C/c2cccnc2)C1=O)c1cccs1	-1.9	-0.4	-1.6	31.6*	2.4
C[C@H](CO)N1C[C@H](C)[C@H](CN(C)Cc2ccc3c(c2)OCO3)OCCCC[C@H](C)Oc2ccc(NC(=O)NC3CCCCC3)cc2C1=O	-1.1	x	x	x	x
O=C(COc1ccc2cc(-c3ccccc3)c(=O)oc2c1)NCC1CCC(C(=O)O)CC1 (stereo not drawn)	1.2	+	0.0	49.0*	x
O=C(Nc1cccc([N+](=O)[O-])c1)NC1CCCCCCC1	-0.8	0.0	17.6*	-8.4	x
CC(C)NC(=O)N(C)C[C@H]1Oc2cc(C3=CCCC3)ccc2S(=O)(=O)N([C@@H](C)CO)C[C@H]1C	20.2	x	x	x	x
C[C@@H]1CCCCO[C@@H](CN(C)C(=O)c2ccccc2)[C@@H](C)CN([C@@H](C)CO)C(=O)c2cc(NC(=O)NC3CCCCC3)ccc2O1	1.6	x	x	x	x
Cc1ccc(-c2nc3ccc(Cl)cn3c2Cc2cccc(F)c2)cc1	-0.1	6.2	-10.1	x	x
O=C(Nc1cccc(-c2cn3cccnc3n2)c1)c1ccc2c(c1)OCO2	18.6	133.8*	-5.5	16.9	-0.6
CC(C)(OC1OC(CO)C(O)C(O)C1O)C1Cc2cc3ccc(=O)oc3cc2O1 (stereo not drawn)	x	x	x	x	7.5
O=C(CN1C(=O)S/C(=C\c2ccccc2)C1=O)Nc1cc([N+](=O)[O-])ccc1O	7.6	-6.8	17.6*	27.7	-2.8
O=C(COc1cccc(C(F)(F)F)c1)Nc1cccnc1	4.6	-0.1	-3.3	-2.1	14.7
CCOC(=O)CCc1c(C)c2ccc3c(c2oc1=O)CN(CCCO)CO3	-0.9	+	-1.2	13.9	4.6
CC(C)CNC(=O)/C=C/C=C/c1ccc2c(c1)OCO2	-0.7	8.3	-0.5	38.9*	x
Cc1noc(/C=C/N(C)C)c1S(=O)(=O)N1CCCC(C(=O)NC2CCCCC2C)C1 (stereo not drawn)	-4.5	-1.7	u	62.5*	10.2
COc1ccccc1S(=O)(=O)N[C@@H]1CC[C@H](CCNC(=O)C2CCC2)O[C@@H]1CO	-6.5	x	x	x	x
O=C(N/N=C/c1ccc([N+](=O)[O-])o1)c1cc2c(ccc3ccccc32)o1	x	0.5	-3.8	-3.5	x
O=C(c1ccccc1)N1C[C@@H]2[C@H](c3ccccc31)[C@H](CO)N2C(=O)c1ccccn1	3.3	x	x	x	x
COc1cc(/C=C2\SC(=S)N(CC(=O)O)C2=O)ccc1OS(=O)(=O)c1ccc(C)cc1	2.9	1.6	9.7*	26.8	-1.2
CC1(C)Cc2c(sc(NC(=O)c3ccco3)c2C#N)CO1	-2.0	-0.8	0.4	31.1*	12.0
SMILES	Mtb BioA inh	FBA Mtb inh	FadD28 FP inh	GDH-TPI counter	Mtb hypoxia rep
Cc1cc(C)nc(SCC(=O)c2cc3ccccc3oc2=O)n1	1.2	-2.5	-0.9	14.5	x
CC(C)(C)C(=O)Nc1ccc(C(=O)NN=CC2CC3C=CC2C3)cc1 (stereo not drawn)	x	x	x	x	6.4
CCC(=O)N(C)C[C@H]1Oc2cc(-c3ccccc3C)ccc2S(=O)(=O)N([C@H](C)CO)C[C@H]1C	0.1	x	x	x	x
C[C@@H]1CN([C@H](C)CO)C(=O)c2cccc(NS(=O)(=O)c3ccccc3)c2O[C@@H]1CN(C)S(=O)(=O)c1ccc(F)cc1	1.6	x	x	x	x
COc1ccc(CCn2c(=N)c(C(=O)NC3CCCC3)cc3c(=O)n4ccccc4nc32)cc1OC	-0.9	-2.4	-0.8	9.4	-6.5
Cc1ccc(S(=O)(=O)Nc2ccc3c(c2)CC(=O)N([C@H](C)CO)C[C@H](C)[C@@H](CN(C)CC2CCCCC2)O3)cc1	5.6	x	x	x	x
Cc1cc(=O)oc2c3c(cc(OCC(=O)Nc4cccnc4)c12)OC(C)(C)CC3	0.1	12.3	1.0	6.9	x
C[C@@H]1CN([C@H](C)CO)C(=O)c2cccc(NC(=O)NC3CCCCC3)c2O[C@@H]1CN(C)Cc1ccc(C(=O)O)cc1	-0.2	x	x	x	x
CC(C)CC(NC(=O)c1nc[nH]c1C(=O)NCC(=O)OC(C)(C)C)C(=O)OC(C)(C)C (stereo not drawn)	x	x	x	x	-2.8
CC(=NO)c1ccc2ccc3ccccc3c2c1	x	x	x	x	-0.7
COc1ccc(OC)c(N=c2oc3cc(O)ccc3cc2C(N)=O)c1	-3.0	116.2*	4.4	9.1	-0.5
CC=Cc1ccc2n(c1=O)C[C@@H]1[C@@H](CO)[C@H](C(=O)NCC3CC3)N(CCC(F)(F)F)[C@H]21 (mixture of isomers)	-1.4	x	x	x	x
CC1(C)NC(=O)N(CC(O)COc2ccc(-c3ccccc3)cc2)C1=O (stereo not drawn)	-0.8	-1.2	-2.1	2.5	x
COc1ccc(C(=O)/C=C/Nc2c(C)n(C)n(-c3ccccc3)c2=O)cc1OC	1.3	-1.5	1.0	35.0*	x
CCC(=O)N1C[C@@H](C)[C@@H](OC)CN(C)C(=O)c2ccc(NC(=O)C3CC3)cc2OC[C@@H]1C	-1.2	x	x	x	x
CCN(CC)c1ccc(/C=N/NC(=O)c2ccco2)cc1	0.2	-2.1	-2.8	42.8*	x
CNc1nnc(-c2ccc(N(C)C)cc2)s1	-1.9	+	-0.6	45.8*	0.1
CCOC(=O)c1ccc(N=NN(C)C)cc1	x	-0.4	-0.3	36.0*	1.1
NNc1ccc([N+](=O)[O-])c2[nH][nH]c(=O)c12	3.1	-4.8	16.0*	7.1	x
COc1ccc(CCNC(=O)c2cc3c(=O)n4cccc(C)c4nc3n(Cc3ccco3)c2=N)cc1OC	-1.0	10.4	-5.5	11.6	x
CCCCOC(=O)Nc1nnc(CCOCC)s1	0.4	-0.4	-2.5	46.8*	8.1
Cc1ccc(C)n1-c1nccc(-c2ccco2)n1	2.0	158.4*	0.1	5.7	6.7
CN1c2ccsc2/C(=N/NC(=O)c2c(F)cccc2F)CS1(=O)=O	0.4	0.0	-4.5	34.4*	x
Cc1cccc(-c2cc3nc(-c4ccccc4)cc(N4CCC5(CC4)OCCO5)n3n2)c1	-1.1	24.7	-1.7	7.5	x
Cc1ccc(CN2CCC3C=CCc4cccc(c43)C2)cc1 (stereo not drawn)	x	x	x	x	-4.1
N#CC(C#N)=Cc1ccc(N2CCOCC2)cc1	-2.9	-7.0	-1.4	41.2*	10.0
COc1ccc(-c2cnc3c(c2)C(=O)N([C@H](C)CO)C[C@@H](C)[C@H](CN(C)C(=O)Cc2cccnc2)O3)cc1	1.7	x	x	x	x
Cc1nn(-c2ccc(N3CCOCC3)nn2)c(C)c1CCC(=O)N1CCN(C)CC1	-0.1	1.7	-3.5	8.1	75.2*
